# The supplement of paper PMC8728848
# This is one part of a sample in which the strongest signals are shown more often than they occur.
# B1: C7A (Sus scrofa) (peptide)
# chain: KILRGVCKKIMRTFLRRISKKILTGKK
# Columns and labels:
# Assay in all cases: glycan array binding signal (z-score within array); higher = stronger binding
# Details in all cases: glycan notation: IUPAC condensed, linker removed; mutation: D21K
# [1] = target: Fuc(a1-2)Gal(b1-3)GalNAc(a1-3)[Fuc(a1-2)]Gal(b1-4)GlcNAc
# In short: (§1)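 The Consortium for Functional Glycomics database supplied 3228 glycan arrays, of which those lacking an available protein sequence were dropped. The binding signal, a within-array Z-score, was averaged across arrays of the same protein sequence and across linkers. Negative scores can be read as non-binding.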
# [2] = target: Fuc(a1-2)Gal(b1-4)[Fuc(a1-3)]GlcNAc
# In short: as §1
# [3] = target: Fuc(a1-2)[Gal(a1-3)]Gal(b1-4)GlcNAc
# In short: as §1
# [4] = target: Fuc(a1-2)[Gal(a1-3)]Gal(b1-4)GlcNAc(b1-3)GalNAc
# In short: as §1
# [5] = target: Fuc(a1-2)[Gal(a1-3)]Gal(b1-4)GlcNAc(b1-3)[Fuc(a1-2)[Gal(a1-3)]Gal(b1-4)GlcNAc(b1-6)]GalNAc
# In short: as §1
# [6] = target: Fuc(a1-2)[Gal(a1-3)]Gal(b1-4)GlcNAc(b1-6)GalNAc
# In short: as §1
# [7] = target: Fuc(a1-2)[Gal(a1-3)]Gal(b1-4)[Fuc(a1-3)]GlcNAc
# In short: as §1
# [8] = target: Fuc(a1-2)[GalNAc(a1-3)]Gal(b1-4)GlcNAc(b1-2)Man(a1-3)[Fuc(a1-2)[GalNAc(a1-3)]Gal(b1-4)GlcNAc(b1-2)Man(a1-6)]Man(b1-4)GlcNAc(b1-4)GlcNAc
# In short: as §1
# [9] = target: Fuc(a1-2)[GalNAc(a1-3)]Gal(b1-4)GlcNAc(b1-3)[Fuc(a1-2)[GalNAc(a1-3)]Gal(b1-4)GlcNAc(b1-6)]GalNAc
# In short: as §1
# [10] = target: Gal(a1-3)Gal(b1-4)GlcNAc(b1-2)Man
# In short: as §1
# Gal(a1-4)GlcNAc = target: Gal(a1-4)GlcNAc
# In short: as §1
# Gal(a1-6)Glc = target: Gal(a1-6)Glc
# In short: as §1
# [11] = target: Gal(b1-3)GalNAc(b1-3)Gal(a1-4)Gal(b1-4)Glc
# In short: as §1
# [12] = target: Gal(b1-3)GalNAc(b1-4)[Neu5Ac(a2-3)]Gal(b1-4)Glc
# In short: as §1
# [13] = target: Gal(b1-3)GlcNAc(b1-2)Man(a1-3)[GlcNAc(b1-4)][Gal(b1-3)GlcNAc(b1-2)Man(a1-6)]Man(b1-4)GlcNAc(b1-4)GlcNAc
# In short: as §1
# [14] = target: Gal(b1-3)GlcNAc(b1-3)Gal(b1-4)Glc
# In short: as §1
# [15] = target: Gal(b1-3)GlcNAc(b1-3)Gal(b1-4)GlcNAc(b1-3)Gal(b1-4)GlcNAc(b1-2)[Gal(b1-3)GlcNAc(b1-3)Gal(b1-4)GlcNAc(b1-3)Gal(b1-4)GlcNAc(b1-6)]Man(a1-6)[Gal(b1-3)GlcNAc(b1-3)Gal(b1-4)GlcNAc(b1-3)Gal(b1-4)GlcNAc(b1-2)Man(a1-3)]Man(b1-4)GlcNAc(b1-4)[Fuc(a1-6)]GlcNAc
# In short: as §1
# Gal(b1-3)GlcNAc6S = target: Gal(b1-3)GlcNAc6S
# In short: as §1
# [16] = target: Gal(b1-3)[Fuc(a1-4)]GlcNAc(b1-2)Man(a1-3)[Gal(b1-3)[Fuc(a1-4)]GlcNAc(b1-2)Man(a1-6)]Man(b1-4)GlcNAc(b1-4)[Fuc(a1-6)]GlcNAc
# In short: as §1
# [17] = target: Gal(b1-3)[GlcNAc(b1-6)]GalNAc
# In short: as §1
# [18] = target: Gal(b1-4)GlcNAc(b1-3)Gal(b1-4)GlcNAc(b1-2)Man(a1-3)[Gal(b1-4)GlcNAc(b1-3)Gal(b1-4)GlcNAc(b1-2)Man(a1-6)]Man(b1-4)GlcNAc(b1-4)[Fuc(a1-6)]GlcNAc
# In short: as §1
# [19] = target: Gal(b1-4)GlcNAc(b1-3)Gal(b1-4)GlcNAc(b1-3)Gal(b1-4)GlcNAc(b1-3)Gal(b1-4)GlcNAc(b1-2)[Gal(b1-4)GlcNAc(b1-3)Gal(b1-4)GlcNAc(b1-3)Gal(b1-4)GlcNAc(b1-3)Gal(b1-4)GlcNAc(b1-6)]Man(a1-6)[Gal(b1-4)GlcNAc(b1-3)Gal(b1-4)GlcNAc(b1-3)Gal(b1-4)GlcNAc(b1-3)Gal(b1-4)GlcNAc(b1-2)Man(a1-3)]Man(b1-4)GlcNAc(b1-4)[Fuc(a1-6)]GlcNAc
# In short: as §1
# [20] = target: Gal(b1-4)GlcNAc(b1-3)Gal(b1-4)GlcNAc(b1-3)GalNAc
# In short: as §1
# [21] = target: Gal(b1-4)GlcNAc(b1-3)Gal(b1-4)GlcNAc(b1-6)[Gal(b1-3)]GalNAc
# In short: as §1
# [22] = target: Gal(b1-4)GlcNAc(b1-3)Gal(b1-4)[Fuc(a1-3)]GlcNAc(b1-3)Gal(b1-4)[Fuc(a1-3)]GlcNAc
# In short: as §1
# Gal3S6S(b1-4)GlcNAc = target: Gal3S6S(b1-4)GlcNAc
# In short: as §1
# Gal6S(b1-3)GlcNAc6S = target: Gal6S(b1-3)GlcNAc6S
# In short: as §1
binder,measurement,setting,value
B1,glycan array binding signal (z-score),[1],-0.784
same,glycan array binding signal (z-score),[2],-1.12
same,glycan array binding signal (z-score),[3],0.504
same,glycan array binding signal (z-score),[4],-1.37
same,glycan array binding signal (z-score),[5],-0.287
same,glycan array binding signal (z-score),[6],0.121
same,glycan array binding signal (z-score),[7],1.3
same,glycan array binding signal (z-score),[8],-0.971
same,glycan array binding signal (z-score),[9],0.698
same,glycan array binding signal (z-score),[10],-0.255
same,glycan array binding signal (z-score),Gal(a1-4)GlcNAc,-1.02
same,glycan array binding signal (z-score),Gal(a1-6)Glc,-1.76
same,glycan array binding signal (z-score),[11],2.25
same,glycan array binding signal (z-score),[12],0.649
same,glycan array binding signal (z-score),[13],0.213
same,glycan array binding signal (z-score),[14],-0.894
same,glycan array binding signal (z-score),[15],0.352
same,glycan array binding signal (z-score),Gal(b1-3)GlcNAc6S,1.73
same,glycan array binding signal (z-score),[16],-1.63
same,glycan array binding signal (z-score),[17],-0.867
same,glycan array binding signal (z-score),[18],3.05
same,glycan array binding signal (z-score),[19],-0.172
same,glycan array binding signal (z-score),[20],2.33
same,glycan array binding signal (z-score),[21],2.48
same,glycan array binding signal (z-score),[22],-0.696
same,glycan array binding signal (z-score),Gal3S6S(b1-4)GlcNAc,2.5
same,glycan array binding signal (z-score),Gal6S(b1-3)GlcNAc6S,2.66
